Results taken from PubChem BioAssay (NCI).
Values joined by “and” are separate entries in the source; they are usually repeats but may differ in a detail not shown here. Equal entries are not always repeated. The panel holds about 79,000 compounds, 15% with a hit somewhere; the sample as a whole holds those more often. Active and inactive are the calls of the source. Cut-off read from the data, not from the text of the source: active = growth inhibition above about 70%; inactive = the rest.

Tests used:
[1] = NCI Yeast Anticancer Drug Screen. Data for the rad50 strain (AID 155);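 note: 0% = growth of vehicle-only cultures of the same strain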; conditions: S. cerevisiae rad50 strain growth inhibition, stronger effect = higher value
In short: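 Relative growth inhibition (compound vs vehicle) was measured in yeast with a defined repair-gene alteration.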

[2] = NCI Yeast Anticancer Drug Screen. Data for the mec2-1 strain (AID 157); conditions: S. cerevisiae mec2-1 strain, stronger effect = higher value
In short: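 Cells of the genetically defined mec2-1 yeast strain are incubated with test compound. Inhibition of growth is calculated against vehicle-treated controls.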

[3] = NCI Yeast Anticancer Drug Screen. Data for the sgs1 mgt1 strain (AID 161);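 note: 0% = growth of cultures given vehicle only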; conditions: S. cerevisiae sgs1 mgt1 strain, stronger effect = higher value
In short: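 Test agents were incubated with a DNA-repair-mutant yeast strain. Growth was then read and compared against vehicle-treated controls.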

[4] = NCI Yeast Anticancer Drug Screen. Data for the cln2 rad14 strain (AID 165);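 note: 0% = growth equal to vehicle treated cultures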; conditions: S. cerevisiae cln2 rad14 strain, stronger effect = higher value
In short: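 The screen exposed genetically defined yeast (cln2 rad14) to test compounds and scored growth inhibition relative to vehicle-treated controls.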

[5] = NCI Yeast Anticancer Drug Screen. Data for the mlh1 rad18 strain (AID 175); conditions: S. cerevisiae mlh1 rad18 strain growth inhibition, stronger effect = higher value
In short: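 Compound-treated yeast growth, normalised to vehicle controls. Strain bears defined DNA repair mutations.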

[6] = NCI Yeast Anticancer Drug Screen. Data for the bub3 strain (AID 167); conditions: S. cerevisiae bub3 mutant strain, stronger effect = higher value
In short: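 Screening used yeast with an engineered genetic alteration affecting cell cycle control. Compound-exposed cultures were compared with vehicle cultures, and reduced growth was taken as inhibition.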

[7] = at 5.0 µM (retest, dose inferred, filed as 0.5)
[8] = at 50.0 µM (retest, dose inferred, filed as 5.0)

Measured: growth inhibition

Cn1c(=O)c2c(nc([N+](=O)[O-])n2C)n(C)c1=O
inactive: [1]; [7] 2% | [1]; [8] 48% | [2]; [7] 9% | [2]; [8] 39% | [2]; at 50.0 µM 63.8% | [3]; [7] 4% | [3]; [8] 39% | [4]; [7] -2% | [4]; [8] 18% | [4]; at 50.0 µM 45.6% | [5]; [7] 0% | [5]; [8] 41% | [5]; at 50.0 µM 68%
active: [1]; at 50.0 µM 74.6% | [3]; at 50.0 µM 76.9%

CC(=O)OCC1OC(SSc2ccccc2)C(OC(C)=O)C(OC(C)=O)C1OC(C)=O (stereo not drawn)
active: [5]; [8] 73%
inactive: [1]; [7] -2% | [1]; [8] 13% | [1]; at 50.0 µM 59.4% | [2]; [7] -30% | [2]; [8] 69% | [2]; at 50.0 µM 44.6% | [3]; [7] 10% | [3]; [8] 7% | [3]; at 50.0 µM 58.1% | [4]; [7] -13% | [4]; [8] 5% | [4]; at 50.0 µM 45% | [6]; [7] -12% | [6]; [8] 8% | [6]; at 50.0 µM 8.5% | [5]; [7] -17% | [5]; at 50.0 µM 53.9%

CN(C)CCCSc1c2ccccc2nc2cccc([N+](=O)[O-])c12
inactive: [1]; [7] 2% | [1]; [8] 10% | [1]; at 50.0 µM 3.65% | [2]; [7] 0% | [2]; [8] -1% | [2]; at 50.0 µM -9.4% | [3]; [7] -8% | [3]; [8] -3% | [3]; at 50.0 µM 7.5% | [4]; [7] 12% | [4]; [8] 18% | [4]; at 50.0 µM -47.8% | [6]; [7] 14% | [6]; [8] 8% | [6]; at 50.0 µM -43.5% | [5]; [7] 2% | [5]; [8] -5% | [5]; at 50.0 µM 20.6%

COc1ccc(C2NCc3c(sc4c3CCCC4)-n3cccc32)cc1 (stereo not drawn)
inactive: [1]; [7] -4% | [1]; [8] 43% | [1]; at 50.0 µM 57.1% | [2]; [7] -2% | [2]; [8] 31% | [2]; at 50.0 µM 11.8% | [3]; [7] -13% | [4]; [7] -5% | [4]; [8] 53% | [4]; at 50.0 µM 57.9% | [6]; [7] 0% | [6]; [8] 54% | [6]; at 50.0 µM 18.7% | [5]; [7] -7%
active: [3]; [8] 84% | [3]; at 50.0 µM 93.2% | [5]; [8] 87% | [5]; at 50.0 µM 77%

CCOC(=O)CC(O)(CCc1ccccc1)c1ccccc1 (stereo not drawn)
inactive: [1]; [7] -5% | [1]; [8] 6% | [1]; at 50.0 µM 25.4% | [2]; [7] 1% | [2]; [8] 2% | [2]; at 50.0 µM 54.8% | [3]; [7] -14% | [3]; [8] 22% | [3]; at 50.0 µM -2.1% | [4]; [7] -1% | [4]; [8] -14% | [4]; at 50.0 µM -18.2% | [6]; [7] 14% | [6]; [8] 40% | [6]; at 50.0 µM 21.1% | [5]; [7] -1% | [5]; [8] 45% | [5]; at 50.0 µM 9.95%

Cc1ccc2c(-c3ccccc3)c3ccccc3cc2c1C
inactive: [1]; [7] 6% | [1]; [8] 3% | [1]; at 50.0 µM 46.1% | [2]; [7] 13% | [2]; [8] 20% | [2]; at 50.0 µM 16.9% | [3]; [7] 8% | [3]; [8] 18% | [3]; at 50.0 µM 27.6% | [4]; [7] -4% | [4]; [8] -11% | [4]; at 50.0 µM 14.5% | [5]; [7] -3% | [5]; [8] 2% | [5]; at 50.0 µM 53.4%

O=C(OC1C2CCC2C2CC21)c1ccc([N+](=O)[O-])cc1[N+](=O)[O-] (stereo not drawn)
active: [1]; [8] 95% | [2]; [8] 99% | [3]; [8] 98% | [4]; [8] 99% | [5]; [8] 98%
inactive: [1]; [7] 26% | [1]; at 50.0 µM 36% | [2]; [7] 14% | [2]; at 50.0 µM 37.5% | [3]; [7] 24% | [3]; at 50.0 µM 59.1% | [4]; [7] 6% | [4]; at 50.0 µM 39.5% | [5]; [7] 25% | [5]; at 50.0 µM 62.9%

CCCCCCC(/C=C/c1ccccc1)=N\O
active: [2]; [8] 96% | [2]; at 50.0 µM 98.7% | [3]; [8] 96% | [3]; at 50.0 µM 98.8% | [4]; [8] 96% | [4]; at 50.0 µM 98.2% | [6]; [8] 94% | [6]; at 50.0 µM 98.8% | [5]; [8] 95% | [5]; at 50.0 µM 99.2%
inactive: [2]; [7] -1% | [3]; [7] 6% | [4]; [7] -10% | [6]; [7] -2% | [5]; [7] 2%

O=C(c1ccccc1)C1C(=O)c2ccccc2C1=O
inactive: [1]; at 50.0 µM -10.2% and -25.2% and 23.2% | [2]; at 50.0 µM 1.1% and -21.3% and 20% | [3]; at 50.0 µM -5.1% and 12.2% and 24.1% | [4]; at 50.0 µM -20.8% and 17.2% and 17.1% | [6]; at 50.0 µM -10.4% and -2.95% and 19.4% | [5]; at 50.0 µM -7.6% and -26.1% and 18.5%

COc1ccc2nc3cccc([N+](=O)[O-])c3c(NCCN(C)C)c2c1
inactive: [6]; [7] 36%
active: [1]; [7] 86% | [1]; [8] 95% | [1]; at 50.0 µM 80% | [3]; [7] 87% | [3]; [8] 74% | [3]; at 50.0 µM 84.5% | [4]; [7] 92% | [4]; [8] 97% | [4]; at 50.0 µM 83% | [6]; [8] 96% | [6]; at 50.0 µM 82.2% | [5]; [7] 92% | [5]; [8] 97% | [5]; at 50.0 µM 79.6%

CC(C)c1ccc2c(c1)CCC1C(C)(CNC(=O)S)CCCC21C.[Zn+2] (stereo not drawn)
inactive: [1]; [7] 9% | [1]; [8] 13% | [1]; at 50.0 µM -8.15% | [3]; [7] 5% | [3]; [8] 40% | [3]; at 50.0 µM -10.6% | [4]; [7] 10% | [4]; [8] 4% | [4]; at 50.0 µM 38.5% | [6]; [7] 6% | [6]; [8] 35% | [6]; at 50.0 µM 2% | [5]; [7] 5% | [5]; [8] 29% | [5]; at 50.0 µM -10.6%

CC(=O)Nc1ccc(Nc2ccc(C(=C3C=CC(=[N+](C)CCC#N)C=C3)c3ccc(N(C)CCC#N)cc3)cc2)cc1
inactive: [2]; [7] 13% | [2]; at 50.0 µM 47.7% | [3]; [7] 44% | [3]; at 50.0 µM 58.4% | [4]; [7] 41% | [4]; at 50.0 µM 55.5% | [6]; [7] 45% | [6]; at 50.0 µM 59.5% | [5]; [7] 15% | [5]; at 50.0 µM 45%
active: [2]; [8] 77% | [3]; [8] 83% | [4]; [8] 83% | [6]; [8] 77% | [5]; [8] 72%

Cc1cc(Cl)c(O)c(-c2cc(-c3ccccc3O)c(C#N)c(N)n2)c1
inactive: [1]; [7] 4% | [1]; at 50.0 µM 59.5% | [2]; [7] -22% | [2]; at 50.0 µM 52.1% | [3]; [7] -28% | [3]; at 50.0 µM 67.7% | [4]; [7] -4% | [4]; [8] 65% | [4]; at 50.0 µM 69.4% | [5]; [7] -23% | [5]; at 50.0 µM 55%
active: [1]; [8] 75% | [2]; [8] 80% | [3]; [8] 80% | [5]; [8] 87%

CC(O)(c1ccccc1)c1ccccc1S(=O)(=O)Nc1ccccc1 (stereo not drawn)
inactive: [1]; [7] -7% | [3]; [7] -4% | [4]; [7] 12% | [4]; [8] 33% | [6]; [7] -5% | [6]; [8] 46% | [5]; [7] -2%
active: [1]; [8] 99% | [1]; at 50.0 µM 99.2% | [3]; [8] 99% | [3]; at 50.0 µM 98.5% | [4]; at 50.0 µM 98.5% | [6]; at 50.0 µM 98.9% | [5]; [8] 98% | [5]; at 50.0 µM 98.4%

CC(C)(C)CCCC(C(=O)O)c1ccccc1 (stereo not drawn)
inactive: [2]; [7] -10% | [2]; [8] 54% | [3]; [7] -2% | [3]; [8] 31% | [3]; at 50.0 µM 63% | [4]; [7] -10% | [4]; [8] 60% | [6]; [7] -7% | [6]; [8] 57% | [6]; at 50.0 µM 55.1% | [5]; [7] -7% | [5]; [8] 49%
active: [2]; at 50.0 µM 75.8% | [4]; at 50.0 µM 76.8% | [5]; at 50.0 µM 85.1%

COc1ccccc1C(=O)N(Cc1ccccc1)c1ccc(Cl)c(C(=O)OC(C)C)c1
inactive: [1]; [7] 28% | [1]; [8] 59% | [1]; at 50.0 µM 15.3% | [3]; [7] 1% | [3]; [8] 33% | [3]; at 50.0 µM -33.3% | [4]; [7] -6% | [4]; [8] 14% | [4]; at 50.0 µM 10.5% | [6]; [7] -55% | [6]; [8] 15% | [6]; at 50.0 µM -8.1% | [5]; [7] 3% | [5]; [8] 31% | [5]; at 50.0 µM 19.1%

C(=N\N=C\c1ccc2c(c1)OCO2)/c1ccc2c(c1)OCO2
active: [4]; at 50.0 µM 75.9%
inactive: [1]; [7] 2% | [1]; [8] 4% | [1]; at 50.0 µM 3.1% | [3]; [7] 0% | [3]; [8] 6% | [3]; at 50.0 µM -3.7% | [4]; [7] -32% | [4]; [8] -6% | [6]; [7] 3% | [6]; [8] 1% | [6]; at 50.0 µM 3.9% | [5]; [7] 10% | [5]; [8] 21% | [5]; at 50.0 µM 6.45%

COC(=O)c1c(C)cccc1C(=O)c1c(C)cc(C)cc1C
inactive: [2]; [7] 21% | [2]; [8] 68% | [3]; [7] -1% | [4]; [7] -26% | [4]; [8] 45% | [4]; at 50.0 µM 15.2% | [6]; [7] 2% | [6]; [8] 56% | [5]; [7] 4%
active: [2]; at 50.0 µM 82.2% | [3]; [8] 82% | [3]; at 50.0 µM 91.8% | [6]; at 50.0 µM 88.2% | [5]; [8] 85% | [5]; at 50.0 µM 91.8%

COc1cccc2c1N[S@](=O)S2
active: [2]; [8] 94% | [2]; at 50.0 µM 90.2% | [3]; at 50.0 µM 77.9% | [6]; [8] 95% | [6]; at 50.0 µM 95.5% | [5]; [8] 77%
inactive: [2]; [7] -12% | [3]; [7] 1% | [3]; [8] 68% | [4]; [7] -2% | [4]; [8] 33% | [4]; at 50.0 µM 30% | [6]; [7] 1% | [5]; [7] -11% | [5]; at 50.0 µM 69.9%
